Assay [1] has as its system Plasmodium falciparum Sir2 (PF13_0152, Sir2A). Description: Plasmodium falciparum Sir2A binding compounds – biochemical, small-molecule microarray, 635 nm fluorescence, primary screen (AID 1098).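 Also: score merges spot fluorescence intensity with its signal-to-noise ratio.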 The note with it: fluorescence 635 nm, higher = more signal.
Assay [2] can be described thus: probe aDKK1 binding to arrayed compounds – biochemical, biotinylated probe, 635/667 nm fluorescence, primary screen (AID 1099).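 Also: score merges 667nm spot fluorescence with signal to noise across triplicate slides.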 The note with it: small-molecule microarray, higher = more signal.
A short description of assay [3]: probe aCHRDL2 binding to arrayed compounds – biochemical, biotinylated probe, 635/667 nm fluorescence, primary screen (AID 1100). The note with it: small-molecule microarray, higher = more signal.
A short description of assay [4]: change in splice reporter luminescence, either direction, cell-based, HEK293, spliceosome inhibition project, primary screen (AID 1101).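 Also: HEK293 cells carrying a splicing-competent luciferase reporter gene; test concentration not given here.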 The note with it: HEK293 splicing luciferase reporter, 24 h, higher = more signal, called active from +8 up or from −8 down. (Reporter assays use an easily measured gene product as a stand-in for the process of interest.)
For assay [5], the target named is Fibroblast growth factor 10 (Homo sapiens) (UniProt O15520). Description: compounds binding fibroblast growth factor 10 – biochemical, small-molecule microarray, 635 nm fluorescence, primary screen (AID 1102). The note with it: FGF10 binding, fluorescence 635 nm, higher = more signal.
Assay [6] has as its system glycogen synthase kinase-3 (GSK3A per assay name; protocol says GSK3B). Put plainly: compounds binding glycogen synthase kinase-3 – biochemical, small-molecule microarray, 635 nm fluorescence, GSK3A, primary screen (AID 1103). Also: the record names both GSK3A and GSK3B. The note with it: fluorescence 635 nm, higher = more signal.
Assay [7] has as its target Epidermal growth factor receptor (Homo sapiens) (UniProt P00533). Description: compounds binding epidermal growth factor receptor – biochemical, small-molecule microarray, 635 nm fluorescence, primary screen (AID 1104).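 Also: score merges 667 nm emission intensity with spot signal to noise over triplicate slides.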 The settings on record: EGFR binding, higher = more signal.
Assay [8] concerns the target Follistatin-related protein 3 (Homo sapiens) (UniProt O95633). Description: compounds binding follistatin-related protein 3 – biochemical, small-molecule microarray, 635 nm fluorescence, primary screen (AID 1105).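 Also: score merges emission near 667 nm and signal to noise per printed spot across three slides.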 The note with it: FSTL3 binding, higher = more signal.
Assay [9] has as its target Dickkopf-related protein 1 (Homo sapiens) (UniProt O94907). Put plainly: small molecules binding DKK1 protein – biochemical, small-molecule microarray, 635 nm fluorescence scan, primary screen (AID 1106).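 Also: score merges emission near 667 nm with signal to noise over three replicate slides.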 The note with it: higher = more signal.
Assay [10] concerns Inhibin beta A chain (activin A). Put plainly: small molecules binding activin A – biochemical, small-molecule microarray, 635 nm fluorescence scan, primary screen (AID 1107).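 Also: mouse activin A protein probed at 4.33 µg/mL on printed slides; score merges bound-protein fluorescence near 667 nm with spot signal-to-noise.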 The settings on record: INHBA, higher = more signal.
Assay [11] concerns Human papillomavirus type 1a protein E7 (residues 44-93). Description: small molecules binding HPV E7 44-93 – biochemical, small-molecule microarray, residues 44-93, 635 nm fluorescence, primary screen (AID 1108).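 Also: E7 fragment applied at 1 µg/mL in TBST for 1 h at 4 C; score combines spot fluorescence with its signal to noise ratio.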 The note with it: fluorescence 635 nm, higher = more signal.
Assay [12] is described as follows: hepatitis C replication reporter changes, two-sided – Huh7 cells, luciferase reporter, HCV replication inhibitor project, primary screen (AID 1109).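 Also: huh7 hepatoma cells harbouring a luciferase neomycin HCV replicon reporter; luciferase luminescence as measure of HCV replicon replication; test concentration not given here.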 The note with it: Huh7 HCV replicon luciferase reporter, 48 h; higher = more signal.
The target of assay [13] is Left-right determination factor 2 (Homo sapiens) (UniProt O00292). Put plainly: small molecules binding LEFTY2 protein – biochemical, small-molecule microarray, 635 nm fluorescence scan, primary screen (AID 1110). The note with it: higher = more signal.
The target of assay [14] is Calmodulin-1 (Homo sapiens) (UniProt P0DP23). Put plainly: small molecules binding calmodulin-1 with EGTA – biochemical, small-molecule microarray, Cy5-labelled CALM1, profiling panel (AID 1111).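 Also: labelled calmodulin applied in Tris saline Tween buffer holding calcium plus EGTA and DTT.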 The settings on record: Cy5-CALM1 binding fluorescence, higher = more signal.
Assay [15] has the same target. Description: small molecules binding Ca-loaded calmodulin-1 – biochemical, small-molecule microarray, Cy5-labelled CALM1, plus calcium, artefact control for SMM control-protein annotation, profiling panel (AID 1112).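 Also: score merges spot fluorescence with signal to noise from triplicate slides.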 The settings on record: Cy5-CALM1 binding fluorescence, higher = more signal.
Assay [16] in a line: probe aWnt5a binding to arrayed compounds – biochemical, biotinylated probe, 635/667 nm fluorescence, primary screen (AID 1113).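 Also: score merges 667 nm fluorescence intensity with signal-to-noise per printed feature.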 The settings on record: small-molecule microarray, higher = more signal.
Assay [17] can be described thus: probe aShh binding to arrayed compounds – biochemical, biotinylated probe, 635/667 nm fluorescence, primary screen (AID 1114).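 Also: probe is biotin-labelled aShh protein from a stem cell growth factor screen; measures binding of labelled protein to compounds printed on the slide; score merges feature fluorescence at 667 nm with signal-to-noise.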 The note with it: small-molecule microarray, higher = more signal.
Assay [18] can be described thus: probe aNog binding to arrayed compounds – biochemical, biotinylated probe, 635/667 nm fluorescence, primary screen (AID 1115).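 Also: probe is biotinylated aNog protein used at 0.15 µg/mL for 1 h at 4 C; z-score combines 667 nm fluorescence of each spot with its signal to noise.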 The settings on record: small-molecule microarray, higher = more signal.
The target in assay [19] is Torsin-1A-interacting protein 1 (Homo sapiens) (UniProt Q5JTV8). Description: compound microarray binding of lysate hLAP1 – cell lysate, small-molecule microarray, COS7 lysate, 635/667 nm fluorescence, primary screen (AID 1116). The note with it: 635 nm fluorescence, higher = more signal.
For assay [20], the target named is Alpha-bungarotoxin (Bungarus multicinctus) (UniProt P60615). Description: compounds binding labelled alpha-BTX control protein – biochemical, small-molecule microarray, Alexa647 label, 635/667 nm fluorescence, artefact control for SMM control protein annotation, profiling panel (AID 1117). The note with it: alpha-BTX-A647 binding fluorescence, higher = more signal.

Calls of active or inactive are those of the source.

Dickkopf-related protein 1 (Homo sapiens), sequence (O94907 whole entry, looked up): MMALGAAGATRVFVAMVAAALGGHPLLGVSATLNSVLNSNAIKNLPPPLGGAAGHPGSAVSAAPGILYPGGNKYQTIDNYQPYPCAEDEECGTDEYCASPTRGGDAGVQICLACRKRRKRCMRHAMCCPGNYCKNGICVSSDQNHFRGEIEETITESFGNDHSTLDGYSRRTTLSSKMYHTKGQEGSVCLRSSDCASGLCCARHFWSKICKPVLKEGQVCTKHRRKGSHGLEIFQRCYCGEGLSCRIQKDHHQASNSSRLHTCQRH
Alpha-bungarotoxin (Bungarus multicinctus), sequence (P60615 whole entry, looked up): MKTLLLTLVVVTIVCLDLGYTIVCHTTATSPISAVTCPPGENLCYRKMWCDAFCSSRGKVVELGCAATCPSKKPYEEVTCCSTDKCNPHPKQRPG
Left-right determination factor 2 (Homo sapiens), sequence (O00292 whole entry, looked up): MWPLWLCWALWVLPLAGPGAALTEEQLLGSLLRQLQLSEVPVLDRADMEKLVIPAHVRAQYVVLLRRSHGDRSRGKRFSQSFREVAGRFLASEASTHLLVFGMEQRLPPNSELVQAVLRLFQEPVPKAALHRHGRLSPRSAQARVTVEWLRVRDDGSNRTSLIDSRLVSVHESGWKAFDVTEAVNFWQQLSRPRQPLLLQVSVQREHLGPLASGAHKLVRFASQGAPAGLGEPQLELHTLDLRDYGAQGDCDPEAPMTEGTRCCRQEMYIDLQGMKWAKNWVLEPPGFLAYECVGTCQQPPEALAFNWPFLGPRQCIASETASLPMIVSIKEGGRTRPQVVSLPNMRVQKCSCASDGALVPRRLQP
Follistatin-related protein 3 (Homo sapiens), sequence (O95633 whole entry, looked up): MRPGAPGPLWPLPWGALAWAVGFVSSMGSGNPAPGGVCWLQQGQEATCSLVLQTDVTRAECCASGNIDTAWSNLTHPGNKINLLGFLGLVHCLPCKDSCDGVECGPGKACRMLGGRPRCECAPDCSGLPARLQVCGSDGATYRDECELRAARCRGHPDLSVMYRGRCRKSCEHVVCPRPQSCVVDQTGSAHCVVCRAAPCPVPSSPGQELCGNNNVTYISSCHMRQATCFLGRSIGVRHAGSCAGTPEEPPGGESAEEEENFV
Epidermal growth factor receptor (Homo sapiens), sequence (P00533 whole entry, looked up): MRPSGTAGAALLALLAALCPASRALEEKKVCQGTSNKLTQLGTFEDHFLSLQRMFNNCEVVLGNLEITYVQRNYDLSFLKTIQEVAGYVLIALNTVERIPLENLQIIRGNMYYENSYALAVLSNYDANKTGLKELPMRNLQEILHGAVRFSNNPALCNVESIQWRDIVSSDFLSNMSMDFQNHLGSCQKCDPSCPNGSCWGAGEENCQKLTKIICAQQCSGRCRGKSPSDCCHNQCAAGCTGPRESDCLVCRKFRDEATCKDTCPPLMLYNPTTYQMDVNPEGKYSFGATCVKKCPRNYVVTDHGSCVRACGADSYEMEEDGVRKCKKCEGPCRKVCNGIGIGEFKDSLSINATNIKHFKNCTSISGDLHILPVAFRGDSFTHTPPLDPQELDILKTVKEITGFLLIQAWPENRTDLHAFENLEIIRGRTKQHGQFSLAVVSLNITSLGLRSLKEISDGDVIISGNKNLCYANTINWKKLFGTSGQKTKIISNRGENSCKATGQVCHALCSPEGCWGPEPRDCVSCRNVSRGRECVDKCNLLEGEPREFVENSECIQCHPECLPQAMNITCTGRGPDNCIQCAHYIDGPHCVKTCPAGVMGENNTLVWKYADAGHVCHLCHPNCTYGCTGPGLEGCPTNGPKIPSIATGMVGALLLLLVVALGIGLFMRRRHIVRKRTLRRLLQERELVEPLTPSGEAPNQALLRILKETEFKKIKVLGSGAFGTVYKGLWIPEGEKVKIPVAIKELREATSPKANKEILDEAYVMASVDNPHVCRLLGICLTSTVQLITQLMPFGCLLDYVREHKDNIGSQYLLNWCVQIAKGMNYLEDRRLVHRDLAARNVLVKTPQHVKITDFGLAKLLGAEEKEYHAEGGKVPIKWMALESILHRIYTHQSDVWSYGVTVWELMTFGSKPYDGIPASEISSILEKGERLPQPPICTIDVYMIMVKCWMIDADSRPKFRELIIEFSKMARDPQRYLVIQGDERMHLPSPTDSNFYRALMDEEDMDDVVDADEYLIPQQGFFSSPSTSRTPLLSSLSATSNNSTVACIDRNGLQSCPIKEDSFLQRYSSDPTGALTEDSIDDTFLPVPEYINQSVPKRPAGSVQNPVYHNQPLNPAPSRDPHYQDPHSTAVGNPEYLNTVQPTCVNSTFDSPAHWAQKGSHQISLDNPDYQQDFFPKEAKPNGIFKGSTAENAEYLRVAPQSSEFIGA
Torsin-1A-interacting protein 1 (Homo sapiens), sequence (Q5JTV8 whole entry, looked up): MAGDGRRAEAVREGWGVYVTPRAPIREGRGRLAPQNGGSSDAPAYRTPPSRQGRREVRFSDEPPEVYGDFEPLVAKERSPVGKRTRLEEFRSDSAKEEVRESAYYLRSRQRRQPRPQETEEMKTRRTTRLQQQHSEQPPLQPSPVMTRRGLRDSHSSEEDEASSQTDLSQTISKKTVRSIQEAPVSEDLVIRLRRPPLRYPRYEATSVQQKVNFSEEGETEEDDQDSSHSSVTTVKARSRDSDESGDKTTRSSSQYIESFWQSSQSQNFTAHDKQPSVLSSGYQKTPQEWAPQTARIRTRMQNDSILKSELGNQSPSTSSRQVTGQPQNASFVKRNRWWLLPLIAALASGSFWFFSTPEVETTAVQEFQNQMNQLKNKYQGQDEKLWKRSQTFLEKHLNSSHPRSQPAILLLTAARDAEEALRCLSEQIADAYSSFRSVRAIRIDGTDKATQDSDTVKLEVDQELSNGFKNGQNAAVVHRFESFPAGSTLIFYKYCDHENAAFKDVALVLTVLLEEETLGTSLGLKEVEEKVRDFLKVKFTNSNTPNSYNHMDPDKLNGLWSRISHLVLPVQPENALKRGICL
Fibroblast growth factor 10 (Homo sapiens), sequence (O15520 whole entry, looked up): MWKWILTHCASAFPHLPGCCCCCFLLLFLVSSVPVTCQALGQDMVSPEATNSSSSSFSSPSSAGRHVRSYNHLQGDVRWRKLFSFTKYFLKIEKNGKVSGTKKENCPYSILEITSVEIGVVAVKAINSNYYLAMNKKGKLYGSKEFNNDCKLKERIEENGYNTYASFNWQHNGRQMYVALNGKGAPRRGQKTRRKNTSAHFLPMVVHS

For `O=C1N(CCS(=O)(=O)c2ccccc2)Cc2ccccc2[C@@H]2OC(c3ccc(OCCCO)cc3)=N[C@]12CCS(=O)(=O)c1ccccc1`, the composite z-score in assay [1] worked out at 1.14; in assay [2], 0.846; in assay [3] it was 0.788; in [5], 1.46; in assay [6], 1.32; in assay [7], 0.89. The composite z-score was determined as 1.48 in assay [8]; 1.46 in [9]; 1.22 in [10]; 1.48 in [11]; 1.14 in assay [13]; 1.23 in assay [14]. The composite z-score in assay [15] is -0.104; in [16], 0.104; in assay [17] it was 0.0898; in assay [18], 0.445; in assay [19] it was 1.72; in [20], 0.821. For the same compound, the z-score in [4] is -0.42 (inactive); in [12], -0.0756.

`CCCC=C(CCC)[C@@H](NS(=O)(=O)c1cccc2cccnc12)c1ccc(-c2ccccc2)cc1`: the composite z-score in assay [1] was determined as 0.757; in [2], 0.939; in [3], 0.75; in [5], 1; in [6] it was 1.32; in assay [7], 0.355. The composite z-score in assay [8] is 0.909; in [9] it was -0.345; in [10], -0.278; in assay [11], 1.39; in [13], 0.601; in [14], 1.62. In addition, the composite z-score was 0.841 in [15]; 0.183 in [16]; 0.432 in [17]; -0.779 in [18]; 0.765 in [19]; 1.08 in assay [20]. Besides, the values for the z-score in [4] and in [12] were -0.301 (inactive) and -0.0261, respectively.

For `O=C1OCC=C[C@H]2OC34C=CCN(c5ccc6ccccc6c5)C(=O)[C@H]3N(CCCCCO)C(=O)[C@@H]4[C@@H]12` (stereo not given in full), the composite z-score in assay [1] was 1.88; in [2], 0.07; in assay [3] it was 0.878; in assay [5] it was -1.17; in assay [6] it was -1.55; in [7] it was -1.44. Moreover, the composite z-score in [8] is -1.56; in assay [9], -1.41; in [10] it was -0.255; in [11] it was 0.203; in assay [13], -2.05; in assay [14], -0.402. The composite z-score is 0.239 in assay [15]; -0.098 in [16]; 0.151 in assay [17]; 0.244 in assay [18]; 1.35 in assay [19]; -0.0602 in [20]. Besides, the z-score is -0.57 (inactive) in assay [4] and -0.078 in [12].

On to `CC(C)CCC[C@@H](C)[C@H]1CC[C@@]2(C)C3=C(CC[C@]12C)[C@@]1(C)CC[C@H](OC(=O)c2ccccc2)C(C)(C)C1CC3` (stereo not given in full), for which the composite z-score in [1] is 0.238; in assay [2] it was -0.279; in assay [3], -0.501; in assay [5], 0.155; in assay [6], 0.21; in assay [7], 0.375. For the same compound, the composite z-score in [8] was 0.429; in [9], 0.61; in assay [10] it was -0.0754; in [11] it was 0.359; in [13], 0.593; in assay [14] it was -0.0989. In addition, the composite z-score in assay [15] was -0.647; in assay [16], -0.124; in assay [17] it was -0.414; in assay [18], -0.0252; in assay [19], -0.251; in assay [20] it was 0.261. Also, the figures for the z-score in assay [4] and in assay [12] were -1.54 (inactive) and -0.313, respectively.

On to `C=C(COC)/C(=C/C[C@@H](OC(C)=O)c1ccc(CO)o1)c1cc(C(=O)OC)ccc1OC`, for which the composite z-score in [1] is 0.403; in assay [2], -0.138; in assay [3], -0.0929; in [5], 1.17; in [6], 0.0212; in assay [7], -0.725. In addition, the composite z-score in assay [8] is -0.185; in [9], -0.305; in assay [10] it was 1.08; in [11] it was 0.531; in assay [13] it was -0.0379; in assay [14], -0.177. Besides, the composite z-score in assay [15] is -0.9; in assay [16], -0.096; in [17], 0.479; in assay [18], 0.184; in [19] it was -0.315; in assay [20], 0.202. The z-score is 0.36 (inactive) in [4] and -1.45 in [12].

(Values after PubChem BioAssay.)
